Values joined by “and” are separate entries in the source; they are usually repeats but may differ in a detail not shown here. Identical values can stand only once. Records with an inconclusive call do not appear. A call without a number means that no potency is given here. Active and inactive are the calls of the source. The call rests on the fitted dose curve.
assay: Primary qHTS for inhibitors of MERS-S pseudo-typed particle cell entry (AID 1479149); settings: MERS-S pseudotyped particle entry, luciferase; series mostly up to 57.1 µM; further: nearly all actives have a fitted effect of over 60% in size

Compound	Potency
CCCCCC[C@@H](O)C/C=C\CCCCCCCC(=O)O	inactive
Cc1ncc(C[n+]2csc(CCO)c2C)c(N)n1	inactive
CC#CCn1c(N2CCC[C@@H](N)C2)nc2c1c(=O)n(Cc1nc(C)c3ccccc3n1)c(=O)n2C	inactive

assay: Primary qHTS for Vero E6 cytotoxicity: counterscreen for inhibitors of SARS-S pseudo-typed particle cell entry (AID 1479150); settings: cell viability; series mostly up to 57.1 µM

Compound	outcome
CCCCCC[C@@H](O)C/C=C\CCCCCCCC(=O)O	inactive
Cc1ncc(C[n+]2csc(CCO)c2C)c(N)n1	inactive
CC#CCn1c(N2CCC[C@@H](N)C2)nc2c1c(=O)n(Cc1nc(C)c3ccccc3n1)c(=O)n2C	inactive

assay: Confirmatory qHTS for activators (rescue) of SARS-CoV-2 Cytopathic Effect (CPE) (AID 1508606); settings: Vero E6 SARS-CoV-2 CPE rescue, viability luminescence; series mostly up to 20 µM; further: potency means the concentration at half of the fitted maximal effect; nearly all actives have a fitted effect of over 70% in size

Compound	Potency
CC(C)(C)Cn1c(N)nc2ccc(-c3[nH]c(C(C)(C)C)nc3-c3ccc(F)cc3)nc21	1.58 µM (active)
CC(C)(N)c1ccc(-c2nc3ccccc3nc2-c2ccccc2)cc1	10 µM (active)
NC(=O)c1cccc2cn(-c3ccc([C@@H]4CCCNC4)cc3)nc12	11.2 µM (active)

assay: Cytotoxicity counterscreen for inhibitors of SARS-CoV-2 cell entry (AID 1645845); settings: cell viability (SARS-CoV-2 entry assay cells); series mostly up to 57.1 µM; further: nearly all actives have a fitted effect of over 50% in size; further: potency means the concentration at half of the fitted maximal effect
Outline: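 ATP-content luminescence (ATPLite 1step, 15 min RT) read after 48 h compound exposure of Expi293F cells stably expressing human ACE2; normalized to cells-only wells and media-only wells.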

Compound	Potency
Cc1cccc(-c2[nH]c(C(C)(C)C)nc2-c2ccc3c(c2)OCO3)n1	17.8 µM (active)
CCCCCC[C@@H](O)C/C=C\CCCCCCCC(=O)O	inactive
COc1cc2c(cc1OC)CN(CCc1ccc(NC(=O)c3cc(OC)c(OC)cc3NC(=O)c3cnc4ccccc4c3)cc1)CC2	inactive
Cc1ncc(C[n+]2csc(CCO)c2C)c(N)n1	inactive
CN(C)Cc1cccc(N=C(c2ccccc2)c2c(O)[nH]c3cc(C(=O)N(C)C)ccc23)c1	inactive
C[C@]1(c2nc3c(C(N)=O)cccc3[nH]2)CCCN1	inactive
CC(C)(N)c1ccc(-c2nc3ccccc3nc2-c2ccccc2)cc1	inactive
Cc1cc(OCCCS(C)(=O)=O)cc(C)c1-c1cccc(COc2ccc3c(c2)OC[C@H]3CC(=O)O)c1	inactive
COc1cc2ncn(-c3cc(OCc4ccccc4S(C)(=O)=O)c(C#N)s3)c2cc1OC	inactive
COc1ccc(-c2cc3nccn3c(Nc3ncccc3C(N)=O)n2)cc1OC	inactive
C[C@@H](NCc1cc2ccccc2[nH]1)c1cccc2ccccc12	31.6 µM (active)
CC#CCn1c(N2CCC[C@@H](N)C2)nc2c1c(=O)n(Cc1nc(C)c3ccccc3n1)c(=O)n2C	inactive
CC(C)=CC[C@@H](O)C1=CC(=O)c2c(O)ccc(O)c2C1=O	inactive

assay: Primary qHTS to identify inhibitors of SARS-CoV-2 cell entry (AID 1645846); settings: SARS-CoV-2 pseudovirus cell entry assay, luminescence; activity change, negative = inhibition: at 57.1 µM (top of the series) unless noted; series mostly up to 57.1 µM; further: nearly all actives have a fitted effect of over 45% in size
Outline: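 HEK293-ACE2 (Expi293F, stable hACE2), 1500 cells/well, o/n 37C; cpd 23 nL pin, 1 h; MLV-PP w/ SARS-CoV-2-S (Wuhan-Hu-1, Δ19 C-term); 48 h 37C; Bright-Glo luminescence; normalized vs S-PP and bald PP.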

Compound	activity change, negative = inhibition	Potency
CCCCCC[C@@H](O)C/C=C\CCCCCCCC(=O)O	-16.6%	–
C[C@]1(c2nc3c(C(N)=O)cccc3[nH]2)CCCN1	-3.68%	–
CC(C)(N)c1ccc(-c2nc3ccccc3nc2-c2ccccc2)cc1	-19.6%	–
CC#CCn1c(N2CCC[C@@H](N)C2)nc2c1c(=O)n(Cc1nc(C)c3ccccc3n1)c(=O)n2C	-18.4% and -12.2%	–
CC(C)=CC[C@@H](O)C1=CC(=O)c2c(O)ccc(O)c2C1=O	–	inactive

— PubChem BioAssay (NCATS)
